Measurements reported in PubChem BioAssay AID1347416 (National Center for Advancing Translational Sciences (NCATS), 2020).
Among all 4,100 compounds or so, about 1,600 (39%) were called active. Roughly 25% stayed inconclusive and do not appear here. Calls come from the whole dose curve; as a rule, active = well fitted inhibition curve with a large enough effect; inconclusive = small, poorly fitted or top-dose-only effect; inactive = no such curve, though single readings can be large or run the other way. The list shows a part of the results. A call without a number means that no potency is given here.

Test: qHTS Validation assay for Inhibitors of Plasmodium falciparum Dd2 growth in vitro; note: nearly all actives have a fitted effect of over 70% in size
Conditions: P. falciparum Dd2 in RBCs, SYBR Green growth, 72 h; series mostly up to 28.7 µM
Procedure, shortened: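 P. falciparum Dd2-infected red blood cells (2.5% hematocrit, 0.3% parasitemia) grown 72 h at 37 °C under 5% O2 with compounds in a titration, 29 uM to 0.5 nM final. Growth read as SYBR Green-1 fluorescence after ~16 h lysis; artesunate 300 nM as positive control.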
Potency is the fitted concentration of half-maximal effect.

Structure (SMILES) | Potency
CCOC(=O)c1ccc2c(c1)N(C(CC)C(=O)Nc1ccccc1OC)C(=O)c1ccccc1S2 (centres undefined) | 9.44 µM (active)
Cc1cc(C)c(S(=O)(=O)Nc2cc(Cl)c3oc4c(c3c2)C(=O)CCC4)cc1C | inactive
N=c1n(CCN2CCCCC2)c2ccccc2n1CC(O)COc1ccc(Cl)cc1Cl (centres undefined) | 4.22 µM (active)
Cc1ccc(C)c(OC(=O)CSc2nnc(-c3cccs3)o2)c1 | inactive
O=c1cc(-c2ccncc2)oc2c(-c3ccccc3O)nccc12 | inactive
O=C(NCCN1CCCC1)C1CN(S(=O)(=O)c2cccs2)CC12CCCCC2 (centres undefined) | 13.3 µM (active)
CCc1nn2cc(C(=O)c3cc(C)ccc3O)cnc2c1-c1ccc(F)cc1 | 9.44 µM (active)
COc1ccc(-c2nc3c(c(SCc4ccc(Br)cc4)n2)Cc2c(CO)cnc(C)c2O3)cc1 | 0.0668 µM (active)
Cc1cc(C)n(-c2nc3cc(Cl)ccc3nc2N2CCN(c3ccccc3F)CC2)n1 | inactive
C/C(=N\NC(=O)c1ccccc1OCc1ccc(F)cc1)c1ccccn1 | 4.73 µM (active)
O=C(c1ccccc1F)N1CCCC2(C1)C(=NC1CCCC1)NC(=O)N2c1cc(F)cc(F)c1 (centres undefined) | inactive
CCOc1ccc(C2=C(C(C)=O)Sc3nnc(C)n3N2C(C)=O)cc1 | 5.31 µM (active)
CCc1nnc(NC(=O)c2cc(Cl)ccn2)s1 | inactive
Cc1ccc(-c2nn(-c3ccccc3)c3[nH]c(=O)c(CNCc4ccccc4)cc23)cc1 | 0.422 µM (active)
COC[C@@H]1CN(Cc2ccc(OC)c(C)c2)C[C@H]1C(=O)N(C)C | inactive
Cc1ccc(Sc2ccc(N3CCCC(C(=O)Nc4ccc(F)c(Cl)c4)C3)nn2)cc1 (centres undefined) | inactive
O=c1c(-c2ccc(Br)cc2)coc2c(CN3CCCCC3)c(O)ccc12 | 2.11 µM (active)
CC(C)CN1C(=O)CO[C@H](c2ccc(NC(=O)C3CCCC3)cc2)[C@H]1CO | inactive
Cc1cn2nc(-c3nc(C4CCCN(C(=O)Cc5ccsc5)C4)no3)cc2c(=O)[nH]1 (centres undefined) | inactive
CCOC(=O)c1ccc(Nc2nc3nonc3nc2Nc2cccc(C)c2C)cc1 | 8.41 µM (active)
CC(C)n1nc(OC(C)(C)C(=O)NCCc2cccnc2)c2cc(CN3CCOCC3)ccc21 | inactive
O=C(Nc1ccc([N+](=O)[O-])cc1)Nc1nc(-c2ccc(Cl)s2)cs1 | 2.99 µM (active)
O=C(COc1ccc(Cl)cc1)NCCc1csc(-c2cccc(F)c2)n1 | inactive
C#CCN1c2ccccc2Sc2cccnc21 | 6.68 µM (active)
CCO[C@H]1OC(C(=O)N2CCN(Cc3ccc4c(c3)OCO4)CC2)=C[C@@H](c2cn(C(C)=O)c3ccccc23)[C@@H]1CCCO | 8.41 µM (active)
CCn1cc(CN2CCN(C(=O)c3ccsc3)CC2)ccc1=O | inactive
Cc1ccc(NC(=O)CCS(=O)(=O)c2cc(Br)cc3c2N(C(=O)C2CC2)CC3)cc1 | 2.37 µM (active)
O=C(NCC1CC1)c1cccc(OC2CN(Cc3cc(F)c(F)c(F)c3)C2)c1 | inactive
COc1ccc(N=C2NC(=O)/C(=C\c3ccco3)S2)cc1 | inactive
